Out of some 330,000 compounds screened, about 4,100 (1.2%) were called active. Many of the other results were omitted from the sample, so actives are more common in it than they were. Values without a mark were called inactive. Cut-off read from the data, not from the text of the source: active = inhibition above about 50%; inactive = the rest.
target: Sentrin-specific protease 8 (Homo sapiens) (UniProt Q96LD8); experiment: SENP8 protease inhibitors, primary screen, biochemical, luminescence (AID 2540); conditions: purified SENP8, Z-RLRGG-aminoluciferin cleavage, at 10 µM, active compounds read high
Sequence (Q96LD8 whole entry, looked up): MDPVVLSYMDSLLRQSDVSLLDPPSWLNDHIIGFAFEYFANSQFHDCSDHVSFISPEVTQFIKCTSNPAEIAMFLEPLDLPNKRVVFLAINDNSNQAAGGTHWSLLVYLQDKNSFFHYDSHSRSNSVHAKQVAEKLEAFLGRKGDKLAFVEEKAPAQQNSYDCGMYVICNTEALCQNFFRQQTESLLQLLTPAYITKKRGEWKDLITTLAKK

Compound	inhibition
Cc1nn(CC(=O)Nc2ccc(C#N)cc2)c(C)c1[N+](=O)[O-]	-9.74%
COC(=O)CNC(c1ccccc1Cl)c1cc(Br)ccc1NC(=O)CCN1CCOCC1 (stereo not drawn)	-4.92%
O=C(Nc1ccc(N2CCCC2=O)cc1)c1cncc(Br)c1	-0.181%
Cc1ccc(-n2c(-c3ccc(Cl)cc3)n[nH]c2=S)cc1	-0.548%
C=CCSc1nnc(Cn2c(=O)sc3ccccc32)n1C	-1.6%
O=C(Nc1cc2c3c(c1)CC(=O)N3CCC2)c1ccccc1F	3.3%
Cc1cc(C(=O)N/N=C\C(Br)=C\c2ccccc2)c(C)o1	38.8%
Nc1nc(NCC(=O)O)nc(N2CCCCCC2)c1[N+](=O)[O-]	-1.61%
Cc1ccc(CNC(=O)[C@@H](NC(=O)Cc2ccccc2)C(C)C)cc1	2.25%
O=[N+]([O-])c1ccc2c(c1)Nc1nc3ccccc3nc1N2	-4.07%
COc1ccc(/C=C2\CCc3ccccc3C2=O)c(OC)c1OC	-6.3%
CC1CN(S(=O)(=O)c2ccc(C(=O)Nc3sccc3C(N)=O)cc2)CC(C)O1 (stereo not drawn)	-3.19%
C[C@H](NC(=O)C1CCN(S(=O)(=O)c2ccccc2)CC1)C(=O)NCc1ccccc1	-3.77%
Clc1ccccc1SCc1nc2ccccc2[nH]1	14.7%
O=C(Nc1ccc(N2CCOCC2)cc1)c1ccc2c(c1)OCO2	12.3%
CCOc1ccc(N/C=C/C(=O)c2ccccc2)cc1	93.7% (active)
O=C(/C=C/c1ccc2c(c1)OCO2)NCc1ccc(F)cc1	-4.04%
O=C(Nc1nnc(C2CC2)s1)c1ccccn1	20.9%
CC(=O)Nc1ccc(S(=O)(=O)N2CCn3cccc3C2C)cc1 (stereo not drawn)	-4.04%
CCN1C(=NCc2ccc(OC)cc2)N[C@@H](CCc2ccccc2)[C@H](C(=O)NCc2ccc(OC)cc2)[C@H]1C	-2.38%
COc1ccccc1NC(=O)C1=C(C)Nc2nc3ccccc3n2C1c1cccs1 (stereo not drawn)	-5.43%
O=C1/C(=C/c2cccs2)SC(=S)N1C1CCS(=O)(=O)C1 (stereo not drawn)	10.2%
COc1ccccc1N=Cc1c(O)c2ccccc2oc1=O	58.3% (active)
CCOCCc1nn2c(=O)cc(CSCC(=O)Nc3cccc(C)c3C)nc2s1	-0.564%
NC1=NC(=O)C(Cc2cccc(Cl)c2)S1 (stereo not drawn)	-2.31%

Compound	inhibition
N/C(=N\OC(=O)c1ccc([N+](=O)[O-])cc1)c1ccccn1	89.6% (active)
COc1ccc(C(=O)Nc2ccccc2C(=O)N/N=C/c2ccc(O)c(OC)c2)cc1	96.1% (active)
Cc1ccc(NC(=O)CN(C)C(=O)c2ccc(Cl)c(S(=O)(=O)NCc3ccco3)c2)cc1	-1.14%
Cc1ccccc1N/N=C/c1ccc(N2CCOCC2)cc1	-7.47%
COc1ccc(N2C(=O)CCC(C(=O)Nc3ccccn3)C2c2ccc(OC)c(OC)c2)cc1 (stereo not drawn)	-4.67%
COc1ccc(C/C(C)=N/NC(=O)c2cc(C)oc2C)cc1	-5.88%
O=C(Nc1ccccc1)OCc1cn(-c2ccc(Cl)cc2)nn1	-2.31%
Cc1csc(SCC(=O)Nc2sccc2C#N)n1	92.7% (active)
COC(=O)C1=C(N)Oc2cc(C)[nH]c(=O)c2C1c1ccc(Cl)cc1 (stereo not drawn)	3.38%
Cc1ccc(NC(=O)Nc2nnc(-c3ccncc3)s2)cc1	-9.37%
Cc1ccc(/C=N/NC(=S)NC2CCCCC2)o1	-5.05%
CCOC(=O)C1CCN(S(=O)(=O)c2ccc3c(c2)N(C)C(=O)CC(=O)N3C)CC1	2.4%
Nc1ncc(-c2cc3ccccc3oc2=O)s1	84% (active)
Cc1cccc(C2=N/C(=C/c3cccs3)C(=O)O2)c1	-4.38%
COc1ccccc1OCc1nc2ccccc2s1	94.1% (active)
Cc1ccsc1C1C(C#N)=C(N)OC2=C1C(=O)CC(C)C2 (stereo not drawn)	-10.3%
CCOC(=O)c1cnc(COc2ccccc2Cl)[nH]c1=O	-10.8%
O=C1CC(c2ccccc2)=NN1c1ccc([N+](=O)[O-])cc1	81.8% (active)
COc1ccc(C2=Nc3cc(C)ccc3OC2)cc1	67.5% (active)
O=C(Nc1ccc2c(c1)OCCO2)c1ccoc1	-5.62%
Oc1c(C=Nc2cccc3nsnc23)ccc2ccccc12	75.8% (active)
COc1ccc([N+](=O)[O-])cc1-c1nc2ccccc2nc1-c1ccccc1	12.3%
O=C(Nc1ccn(Cc2ccccc2)n1)c1n[nH]c([N+](=O)[O-])c1Cl	97.2% (active)
COc1ccc(N(CC(=O)NCCSCc2cccc(Cl)c2)S(C)(=O)=O)cc1	4.81%
CNS(=O)(=O)c1ccc(NC(=O)Nc2ccc3c(c2)OCO3)cc1	-9.35%

Compound	inhibition
O=C(OCC(=O)N1CCN(c2ccccc2)CC1)c1ccc([N+](=O)[O-])s1	58.1% (active)
CCN1CCN(c2cc3nc(C)n(Cc4ccccc4)c(=O)c3cc2NC(=O)c2ccccc2F)CC1	-6.48%
O=C(O)c1ccc(N=NN2CCOCC2)cc1	1.65%
O=C(COC(=O)c1ccncc1)c1ccccc1	-23.2%
COc1ccc(C(=O)Nc2ccccc2C(=O)N2CCN(c3ccccc3)CC2)cc1	0.756%
Nc1ccc2nn(-c3ccc(Cl)cc3)nc2c1	86.7% (active)
CN(CC(=O)NCc1cccnc1)S(=O)(=O)c1cc(Cl)ccc1Cl	3.65%
Cc1ccc(/C(N)=N/OC(=O)COc2ccc(Cl)c(C)c2)cc1	-7.2%
COc1ccccc1N1CC(O)=C(c2nc3ccccc3s2)C1=N	-8.72%
C/C(=N\NC(=O)CC(C)C)c1c(C(F)(F)F)[nH]n(-c2nc3ccccc3s2)c1=O	96.3% (active)
C=CCOc1ccc(/C=C2\SC(=S)N(CCC(=O)O)C2=O)cc1	97.6% (active)
N#Cc1ccc(OCC(=O)NC(=O)NC2CCS(=O)(=O)C2)cc1 (stereo not drawn)	0.761%
CCCCOc1ccc(-c2ncc(C(=O)OCC)c(N)n2)cc1	-12.4%
O=C(O)c1cc(S(=O)(=O)N(Cc2ccccc2)c2ccccc2)ccc1Cl	3.75%
O=C(/C=C/NNC(=O)c1cccc(Br)c1)c1ccccc1	-1.09%
CCn1cc(CN2CCC(C(=O)Nc3cccc(-c4cccc(Cl)c4)c3)CC2)c(C)n1	-6.83%
COc1ccccc1CCNC(=O)C1CCN(C(=O)/C=C/c2ccccc2)CC1	-12.7%
c1c2c(cc3sc(N4CCCCC4)nc13)OCCO2	96.5% (active)
O=C(O)c1c(NC(=O)N2CCCC2)sc2c1CCCC2	-9.81%
Cc1ccccc1SCC(=O)OCC(=O)N1CC(=O)Nc2ccccc21	4.24%
Cc1sc(NC(=S)NC(=O)c2cccs2)nc1-c1ccc(CC(C)C)cc1	13.2%
O=C(NCCc1ccc(Cl)cc1Cl)c1cc([N+](=O)[O-])c[nH]c1=O	4.55%
Cc1cccc(Nc2ccccc2C(=O)NCc2ccco2)c1C	-4.58%
CC1CN(C(=S)SCC(=O)c2ccccc2)CC(C)O1 (stereo not drawn)	1.35%
Cc1ccc(C)c(NC(=O)CSc2nc3c(oc4ccccc43)c(=O)n2-c2ccccc2)c1	-0.496%

Compound	inhibition
COc1ccc(OC)c(-c2csc(-c3cccs3)n2)c1	-5.23%
CN(CC(=O)Nc1ccc(Cl)cc1)CC(=O)Nc1cccc2ccccc12	-2.39%
CCOC(=O)N1CCN(C(=O)Cn2cnc3ccccc3c2=O)CC1	-8.63%
COc1ccc(C(=O)Nc2ccc3nc(N4CCCCC4)cc(C)c3c2)cc1OC	1.68%
CN(C(=O)c1cc2c(=O)n3ccccc3nc2s1)C1CCCCC1	-2.55%
Cc1ccc(S(=O)(=O)NC(=O)c2cccc(C)c2)cc1	-5.51%
Cc1ccc(Nc2cc(C)nc3c(C)ccc([N+](=O)[O-])c23)cc1	-13.4%
O=C1c2ccccc2C(=O)N1CCC#Cc1ccc2cc(C3(O)CCCCC3)oc(=O)c2c1	-2.91%
COc1cc(SC)ccc1C(=O)Nc1nc(C)cs1	97.6% (active)
CC(C)CN(C(=O)CSc1nncn1C)C1CCS(=O)(=O)C1 (stereo not drawn)	-3.63%
Cn1c(CCN2CCCCCC2)nc2cc(NC(=O)Nc3ccccc3)ccc21	1.11%
CC(C)(CSc1nncn1/N=C/c1ccco1)NS(=O)(=O)c1ccc(Cl)cc1	-9.04%
CC(OC(=O)c1ccc(NS(=O)(=O)c2ccc3[nH]c(=O)[nH]c3c2)cc1)C(=O)Nc1cccc(Cl)c1Cl (stereo not drawn)	-9.53%
CCOc1ccccc1OCCCNCc1ccccc1	-6.65%
O=C(N/N=C/c1sc(N2CCCCC2)nc1-c1cccs1)c1cccnc1	-8.56%
Cc1ccc(-n2nc3ccc(NC(=O)/C=C/c4ccco4)cc3n2)cc1C	15.4%
O=C(NCCCN1CCOCC1)c1cnn2c(-c3ccccc3)cc(-c3ccccc3)nc12	-0.117%
Cc1ccc(N(C(=O)c2ccc(S(=O)(=O)N(C)C)cc2)C2C=CS(=O)(=O)C2)cc1 (stereo not drawn)	-5.23%
CCCc1cc(C(=O)Nc2ccc(C(=O)OC)cc2)cs1	-3.33%
Cc1nc(-c2ccc([N+](=O)[O-])cc2)c(-c2ccccc2)o1	-11%
COc1ccc(OCC(=O)NCCS(=O)(=O)N2CCN(c3ccc(F)cc3)CC2)cc1	1.89%
CC(C)[C@H](NC(=O)N1CCn2c1nc1ccccc12)C(=O)NC1CC1	-8.07%
CN(CCO)c1ccc(/C=N/Nc2nncc3ccccc23)cc1	94.9% (active)

Source: PubChem BioAssay AID2540 (Sanford-Burnham Center for Chemical Genomics, 2010)
